# NPSR antag: neuropeptide S receptor (human) antagonism, cAMP. 220,000 compounds, 1% hits. AID 1461. CHO-NPSR cells, cAMP TR-FRET, antagonist mode. Potency, µM (highest dose often 38.3 µM), without a hit: top-dose activity change, negative = inhibition, usual class: inhibitors. Q6W5P4; also: potency is read from the fitted curve at half-maximal effect; % is scaled to controls: 0 for no effect and ±100 for the full control effect; nearly all actives have a fitted effect of over 50% in size
# HttQ103 aggreg: mutant huntingtin aggregation inhibition | AID 1688 | 220,000 compounds, 1.1% hits | Potency, µM (doses to about 46.1 µM), inactives show top-dose activity change, negative = inhibition, hits mostly inhibitors | PC12 HttQ103-GFP aggregates, Acumen cytometry, 40 h; also: potency is read from the fitted curve at half-maximal effect; % is scaled to controls: 0 for no effect and ±100 for the full control effect; nearly all actives have a fitted effect of over 60% in size
#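 Aggregates are detected as GFP objects 1–25 µm with signal 6 STDEV over background in lysates of induced PC12 cells. These carry Huntingtin exon 1 with 103 glutamines fused to GFP under an ecdysone promoter; compounds titrated.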
# CBFb RUNX1 block: CBF-beta/RUNX1 interaction disruption. AlphaScreen CBFb-His/RUNX1-biotin binding, biochemical. Potency, µM (series often up to 59.8 µM), for the others: top-dose activity, negative = inhibition, most hits filed as inhibitors. 230,000 tested, under 10 active; also: % of control where 0% means no effect
# Target sequence (Q01196 whole entry, looked up): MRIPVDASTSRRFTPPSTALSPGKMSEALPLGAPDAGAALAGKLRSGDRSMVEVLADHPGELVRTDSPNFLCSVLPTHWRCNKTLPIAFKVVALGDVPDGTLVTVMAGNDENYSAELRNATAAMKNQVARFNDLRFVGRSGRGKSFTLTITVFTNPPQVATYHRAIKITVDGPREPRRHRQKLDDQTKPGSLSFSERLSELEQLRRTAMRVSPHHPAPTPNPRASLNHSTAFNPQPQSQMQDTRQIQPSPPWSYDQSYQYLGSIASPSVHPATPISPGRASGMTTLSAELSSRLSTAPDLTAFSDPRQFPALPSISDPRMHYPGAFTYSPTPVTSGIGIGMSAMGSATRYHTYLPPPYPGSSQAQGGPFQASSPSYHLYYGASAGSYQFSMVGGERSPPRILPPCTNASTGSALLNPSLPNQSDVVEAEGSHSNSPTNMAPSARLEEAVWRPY
# Target sequence (Q13951 whole entry, looked up): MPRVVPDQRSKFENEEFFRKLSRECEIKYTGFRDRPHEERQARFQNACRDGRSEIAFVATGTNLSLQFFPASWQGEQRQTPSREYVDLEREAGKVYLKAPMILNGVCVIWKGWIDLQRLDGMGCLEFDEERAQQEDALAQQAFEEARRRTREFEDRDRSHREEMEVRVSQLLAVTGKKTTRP
#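 CBF-beta (His) and RUNX1 (biotin), 30 nM each; 20 min preassociation; + compound, 15 min; + beads 50 ng each (Ni, streptavidin), 90 min; RT; AlphaScreen read.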
# HTT cytoprotect: Huntington cell model cytoprotection by ATP luminescence; PC12 HTT-Q103 induced, cytoprotection, ATP luminescence, 40 h; Potency, µM (top dose mostly 56.4 µM), without a hit: cytoprotection (ATP increase), most hits filed as activators; 230,000 compounds, 0.14% hits; also: potency is read from the fitted curve at half-maximal effect; % of control where 0% means no effect; nearly all actives have a fitted effect of over 45% in size
#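 Stable PC12 Q103-GFP cells in serum-supplemented, phenol red-free DMEM; induction by tebufenozide at 100 nM final; compound dose series; cell viability quantified luminescently from ATP.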
# Lamin A splicing: LMNA splicing modulation. HeLa LMNA splicing GFP/RFP minigene ratio, 48 h. 200,000 compounds, 0.01% hits. AID 1487. Potency, µM (top dose mostly 46.1 µM), for the others: top-dose ratio change, negative = inhibition, usual class: inhibitors; active = well fitted inhibition curve with a large enough effect in the signal ratio, with a control signal flat, not every such curve was filed as active; inconclusive = small, poorly fitted or top-dose-only effect, or effect the other way, or a change in a side signal; the % refers to the signal ratio; also: potency is read from the fitted curve at half-maximal effect; % is scaled to controls: 0 for no effect and ±100 for the full control effect
#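 S3 HeLa stable clones carrying a lamin A-EGFP splicing minigene plus DsRed2 were seeded at 600 cells/well in Opti-MEM with 2% FBS, pin-dosed and incubated 48 h at 37°C. Acumen cytometry (488 nm) gave the GFP/RFP total-intensity ratio.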
# MBNL1 CUG block: MBNL1-poly(CUG) RNA binding inhibition. TR-FRET MBNL1-His/biotin-(CUG)12 binding, 665/545 ratio. Q9NR56. 280,000 compounds, 0.036% hits. Potency, µM (top dose mostly 57.5 µM), for the others: at the top dose activity change, negative = inhibition, actives largely listed as inhibitors; active = well fitted inhibition curve with a large enough effect in the signal ratio, with a control signal flat, not every such curve was filed as active; inconclusive = small, poorly fitted or top-dose-only effect, or effect the other way, or a change in a side signal; inactive = no such curve, though single readings can be large or run the other way; the % refers to the signal ratio; also: potency is read from the fitted curve at half-maximal effect; % is scaled to controls: 0 for no effect and ±100 for the full control effect
#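 His-tagged MBNL1 binding to biotinylated (CUG)12 RNA was measured by TR-FRET using terbium anti-His antibody (0.055 ng/ul final) and streptavidin-XL665 (5 nM final). Compounds were titrated 92 nM to 58 uM; 60 min at room temperature.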
# MBNL1-CUG FRET: MBNL1-poly(CUG) RNA binding inhibition confirmed; shares compounds with MBNL1 CUG block; TR-FRET MBNL1-His / biotin-(CUG)12 binding, 60 min; 140 compounds, 50% hits; Potency, µM (titrated, usually from 57.6 µM), inactives show top-dose activity change, negative = inhibition, actives largely listed as inhibitors
# MBNL1 AlphaScrn: confirmation of MBNL1-(CUG)12 RNA binding inhibitors, orthogonal format | shares compounds with MBNL1 CUG block | AlphaScreen MBNL1-His / biotin-(CUG)12 binding | Potency, µM (titrated, usually from 57.7 µM), for the others: at the highest dose activity, negative = inhibition, hits mostly inhibitors | 140 compounds, 30% hits
# Menin-MLL HTRF: MBNL1-CUG RNA binding inhibitor counterscreen activity; AID 651843; His-Menin/biotin-MLL peptide TR-FRET counterscreen; Potency, µM (series often up to 57.6 µM), without a hit: top-dose activity, negative = inhibition, hits mostly inhibitors; 120 compounds, 20% hits; shares compounds with MBNL1 CUG block
# Numbers without * were called inactive; ? = inconclusive; nt = no result shown; [ ] = another dose, or the depositor's remark. In the library only some 1.1% were active in any assay of this set; here they are far more common. Unless noted, calls follow the shape of the dose curve; as a rule, active = well fitted curve in the direction sought with a large enough effect; inconclusive = small, poorly fitted or top-dose-only effect, or another doubt; inactive = no such curve, though single readings can be large; an effect the other way counts as inactive or inconclusive.
SMILES,NPSR antag,HttQ103 aggreg,CBFb RUNX1 block,HTT cytoprotect,Lamin A splicing,MBNL1 CUG block,MBNL1-CUG FRET,MBNL1 AlphaScrn,others
CCOC(=O)N1CCC(N2C(=O)c3ccccc3C2Nc2cccnc2)CC1 (configuration not stated),-14%[46.1 µM],24%,-2%,-7%,-13%,-7%,nt,nt,
OC(COc1ccccc1CNCc1cccnc1)CN1CCc2ccccc2C1 (configuration not stated),3%,12%[9.22 µM],12%,-1%[10 µM],?,13µM*,16µM*,?,Menin-MLL HTRF=?
C[C@@H]1NC(=O)[C@@H](N)CNC(=O)[C@H](C2CCNC(N)=N2)NC(=O)/C(=C/NC(N)=O)NC(=O)[C@H](CNC(=O)C[C@@H](N)CCCN)NC1=O (some centres not stated),nt,nt,nt,nt,nt,nt,nt,nt,Menin-MLL HTRF=-11%
Cc1cc(N2CCN(C)CC2)nc2ccc(NC(=S)NCCCN3CCc4ccccc4C3)cc12,-42%,?,8%,-10%,nt,?,nt,nt,
O=C(O)CC[C@]1(C(=O)O)CCC(=O)c2ccccc21,nt,nt,nt,6%[10 µM],nt,nt,nt,nt,
O=C1CN(C(=O)Cn2ncc(Cl)c(Cl)c2=O)c2ccccc2N1,-32%,11µM*,-17%,-159%,?,nt,nt,nt,
C[C@@]12CCC(=O)C=C1CC[C@H]1[C@H]3CC[C@](O)(C(=O)CO)[C@]3(C)CC[C@@H]12,nt,nt,nt,-20%[1.9 µM],nt,nt,nt,nt,
COc1ccc(CCNC(=O)C2CC(=O)N(c3ccc(F)cc3)C2)cc1OC (configuration not stated),-7%[46.1 µM],-3%,0%,0%[10 µM],3%,0.79µM*,-9%,-8%,Menin-MLL HTRF=0%
CCOC(=O)/C(C#N)=C\c1cccnc1,15%,17%,0%,26%,5%[46 µM],-5%,nt,nt,
O=C(NC1CCCCC1)c1ccccc1NC(=O)C1CC(=O)N(c2ccccc2)C1 (configuration not stated),-17%[46.1 µM],-1%,-12%,0%[1.9 µM],-8%,40µM*,-10%,-5%,Menin-MLL HTRF=2%
O=C(/C=C/c1cccs1)Nc1scc(-c2ccccc2)c1C(=O)O,-5%,-16%,-10%,-143%,-2%[9.22 µM],nt,21µM*,13µM*,Menin-MLL HTRF=10%
Cc1ccc(-c2cc(-c3ccccc3C)[nH]n2)c(O)c1,?,-2%,-6%,4%[1.9 µM],?,20µM*,5%,4%,Menin-MLL HTRF=-2%
CN1/C(=C\C(=O)C[n+]2cccc(C(N)=O)c2)C(C)(C)c2ccccc21,-1%,-13%,6%,-52%[10 µM],?,?,nt,nt,
O=C(O)[C@@H](c1ccccc1)N1Cc2ccccc2C1=O,0%[46.1 µM],14%,1%,-16%,11%,40µM*,26µM*,21µM*,Menin-MLL HTRF=-3%
N#Cc1c(N)nc(SCC(=O)NCCc2ccccc2)c(C#N)c1-c1cccs1,?,13%,?,-20%,11%,134%,?,-3%,Menin-MLL HTRF=0%
O=C(Nc1scc(-c2ccccc2)c1C(=O)O)c1ccccc1Cl,nt,nt,nt,nt,nt,-3%,nt,nt,
NCCC[C@@](N)(C(=O)O)C(F)F,nt,nt,nt,-1%[1.9 µM],nt,nt,nt,nt,
COCCNC(=O)C(c1cccs1)N(C(=O)Cn1nnc2ccccc21)c1ccc(OC)cc1 (configuration not stated),?,-5%,0%,-23%[1.9 µM],-13%,28µM*,-4%,-11%,Menin-MLL HTRF=2%
CC(=O)Nc1ccc(NC(=O)c2cc(-c3cc(C)c(C)cc3O)n[nH]2)cc1,nt,nt,nt,nt,nt,10µM*,?,41µM*,Menin-MLL HTRF=-2%
O=C(c1ccncc1)N1CCc2ccccc2C1,nt,nt,nt,nt,nt,1%,nt,nt,
C/C1=C2N=C(/C=C3N=C(/C(C)=C4\[N-]C(C)(C5N=C1C(C)(CCC(=O)NCC(C)OP(=O)([O-])O[C@H]1C(O)C(n6cnc7cc(C)c(C)cc76)O[C@@H]1CO)C5CC(N)=O)C(C)(CC(N)=O)C4CCC(N)=O)C(C)(CC(N)=O)C\3CCC(N)=O)C(C)(C)C/2CCC(N)=O.[CH2-]C1OC(n2cnc3c(N)ncnc32)C(O)C1O.[Co] (some centres not stated),nt,3%,-13%,-44%,?,nt,0.12µM*,5.2µM*,
CN(CC(=O)Nc1sccc1C#N)C1CCCCC1,3%[46.1 µM],-21%,11%,4%[1.9 µM],-10%,28µM*,-22%,-1%,Menin-MLL HTRF=0%
O=C(NC1CCCCC1)c1ccccc1NC(=O)C1CC(=O)N(c2ccc(Cl)cc2)C1 (configuration not stated),1%[46.1 µM],-18%,-8%,16%[1.9 µM],-12%,16µM*,20%,?,Menin-MLL HTRF=0%
CSCCC(Nc1ncnc2ccc(Br)cc12)C(=O)O (configuration not stated),?,-8%,3%,-15%[10 µM],-3%,19%,nt,nt,
COc1cc(/C=C2\SC(c3ccc(C)cc3)=NC2=O)cc(OC)c1O,2µM*,21%,-19%,9%[10 µM],?,?,nt,nt,
SMILES,NPSR antag,HttQ103 aggreg,CBFb RUNX1 block,HTT cytoprotect,Lamin A splicing,MBNL1 CUG block,MBNL1-CUG FRET,MBNL1 AlphaScrn,others
Brc1ccc2c(c1)OCCOCCOc1cc(Br)ccc1OCCOCCOCCO2,-16%[46.1 µM],25µM*,12%,-17%[10 µM],?,-12%,nt,nt,
COc1ccc(CNC(=O)c2c(C)nc3ccccn23)cc1,12%[46.1 µM],25µM*,-1%,22%[10 µM],?,-6%,nt,nt,
CCOC(=O)C1=C(C)c2ccccc2N(C(=O)OC)C1(C)C(=O)OCC (configuration not stated),nt,nt,-7%[89.1 µM],-23%,nt,nt,nt,nt,
N#Cc1ccc2c(c1)C[C@]1(CCCCN3C(=O)c4ccccc4C3=O)Oc3c(c(=O)oc4ccc(F)cc34)C2O1,nt,nt,nt,nt,nt,5%[11.5 µM],nt,nt,
Cn1nc(-c2ccc(Cl)cc2)nc2c(=O)n(C)c(=O)nc1-2,1µM*,?,nt,-96%,?,?,0.65µM*,0.26µM*,Menin-MLL HTRF=56%
Cc1ccc(N2CC(NC(=O)C(=O)c3c[nH]c4ccccc34)CC2=O)cc1 (configuration not stated),nt,nt,nt,nt,0%[46 µM],nt,nt,nt,
CCN(CC)CCNc1ccc(CO)c2sc3ccccc3c(=O)c12,-33%,13µM*,-6%,-331%,?,?,nt,nt,
